We go through 27 compounds from PubChem BioAssay (NCATS).

The conditions of assay [1]: Ebola virus entry assay, blue channel fluorescence.
The conditions of assay [2]: Ebola virus entry assay, green fluorescence channel.
For assay [3] the following is noted: Ebola virus entry assay, ratio channel readout.
The conditions of assay [4]: Ebola virus entry assay, blue channel fluorescence. The source holds these as a separate data set.
The conditions of assay [5]: Ebola virus entry assay, ratio channel.
The conditions of assay [6]: Ebola virus entry assay, green channel fluorescence.
The conditions of assay [7]: Ebola virus entry assay, blue channel fluorescence. The source holds these as a separate data set.
For assay [8] the following is noted: Ebola virus entry assay, reporter ratio channel; AC50: Channel type: primary unless noted; outcome: Channel type: primary unless noted.
The nature of assay [9]: qHTS profiling of the MIPE4 collection as inhibitors of Plasmodium falciparum (DD2) proliferation (AID 743345; call rule not given here). To be noted: P. falciparum Dd2 in erythrocytes, SYBR Green DNA, 72 h; at 28.5 µM (top of the series) unless noted. The essentials: (§1)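 Parasite DNA was quantified by SYBR Green I fluorescence (ex 485, em 535 nm) after overnight lysis in saponin/Triton buffer at room temperature. Cultures at 0.3% parasitemia and 2.5% hematocrit were first exposed to compound for 72 h at 37 C; signals were normalised to artemisinin (0.29 uM) and vehicle wells.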
A general note: In qHTS, concentration-response curves come from the screen itself.

A short description of assay [10]: qHTS profiling of the MIPE4 collection as inhibitors of Plasmodium falciparum (DD2) proliferation (Rep 2) (AID 743346; call rule not given here). Conditions: P. falciparum Dd2 in erythrocytes, SYBR Green DNA, 72 h; at 28.5 µM (top of the series) unless noted. The essentials: as §1
The nature of assay [11]: qHTS profiling of the MIPE4 collection as inhibitors of Plasmodium falciparum (HB3) proliferation (AID 743347; call rule not given here;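 also: plate controls were DMSO vehicle wells for no effect and artemisinin wells for full effect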). Conditions: P. falciparum HB3 in erythrocytes, SYBR Green DNA, 72 h; at 28.5 µM (top of the series) unless noted. The procedure, abridged: as §1
In assay [12] the target is T1, Hexokinase-4 (Homo sapiens) + Glucokinase regulatory protein (Homo sapiens) (UniProt P35557+Q14397). As to the kind of experiment: qHTS assay for inhibitors of recombinant human GCK-GKRP interaction: ADP-Glo assay (AID 743206; active = well fitted curve in the direction sought with a large enough effect;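 also: plate controls were DMSO plus enzyme for no effect and no enzyme for full effect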). To be noted: ADP-Glo luminescence, 60 min, 0% = vehicle-only wells with enzyme present; series mostly up to 76.9 µM. The procedure, abridged: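 Pin-transferred compounds meet a 15 nM GST-GCK/15 nM FLAG-GKRP/2 uM S6P mix (dispense concentrations). ATP is then added to 0.4 mM final with 5 mM glucose, and the reaction runs 60 min at room temperature. ADP is quantified luminescently.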
T1 sequence (P35557 whole entry, looked up): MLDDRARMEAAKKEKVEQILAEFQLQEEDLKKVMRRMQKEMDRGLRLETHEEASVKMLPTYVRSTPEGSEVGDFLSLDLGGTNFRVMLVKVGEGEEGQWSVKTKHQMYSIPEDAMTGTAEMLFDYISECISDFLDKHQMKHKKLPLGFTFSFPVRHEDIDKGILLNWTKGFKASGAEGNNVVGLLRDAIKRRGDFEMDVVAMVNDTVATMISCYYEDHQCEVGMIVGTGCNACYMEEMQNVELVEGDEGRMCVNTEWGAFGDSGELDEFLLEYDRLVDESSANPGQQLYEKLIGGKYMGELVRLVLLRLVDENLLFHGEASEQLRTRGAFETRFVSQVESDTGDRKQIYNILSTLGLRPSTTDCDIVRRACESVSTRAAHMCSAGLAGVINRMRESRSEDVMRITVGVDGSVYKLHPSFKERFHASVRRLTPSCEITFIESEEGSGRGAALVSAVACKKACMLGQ
T1 sequence (Q14397 whole entry, looked up): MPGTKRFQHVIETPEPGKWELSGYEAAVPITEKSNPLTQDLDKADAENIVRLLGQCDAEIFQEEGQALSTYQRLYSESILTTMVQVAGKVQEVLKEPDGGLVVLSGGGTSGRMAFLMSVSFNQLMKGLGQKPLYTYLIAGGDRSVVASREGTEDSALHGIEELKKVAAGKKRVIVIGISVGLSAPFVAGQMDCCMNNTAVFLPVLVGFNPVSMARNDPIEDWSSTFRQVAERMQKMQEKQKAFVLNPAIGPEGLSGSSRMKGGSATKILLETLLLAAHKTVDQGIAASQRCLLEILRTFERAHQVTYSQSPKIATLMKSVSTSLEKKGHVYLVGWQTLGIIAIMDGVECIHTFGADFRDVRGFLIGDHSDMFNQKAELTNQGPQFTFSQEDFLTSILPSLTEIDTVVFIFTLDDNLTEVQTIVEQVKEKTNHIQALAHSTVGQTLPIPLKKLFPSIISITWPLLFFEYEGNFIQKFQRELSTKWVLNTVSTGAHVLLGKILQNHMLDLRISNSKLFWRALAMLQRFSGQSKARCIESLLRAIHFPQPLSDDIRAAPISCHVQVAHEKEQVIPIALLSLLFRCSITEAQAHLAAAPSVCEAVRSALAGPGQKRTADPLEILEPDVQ

Assay [13] has as its target T1, Hexokinase-4 (Homo sapiens) + Glucokinase regulatory protein (Homo sapiens). As to the kind of experiment: qHTS assay for inhibitors of recombinant human GCK-GKRP interaction: HTRF assay (AID 743207; active = well fitted curve in the direction sought with a large enough effect;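 also: 0% = DMSO with GCK present and -100% = DMSO wells lacking GCK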). Conditions: recombinant GCK-GKRP HTRF binding, 60 min; series mostly up to 57.5 µM. The essentials:
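Steps: dispense GCK–GKRP complex (5 nM each, GST- and FLAG-tagged) with 2 uM S6P; pin in compounds; add XL665/Eu-cryptate-labelled antibodies; incubate 60 min at room temperature; read time-resolved FRET at 665 and 615 nm.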

The nature of assay [14]: qHTS Assay for Identifying Gametocytocidal Compounds (AID 743244; active = well fitted curve in the direction sought with a large enough effect;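 also: % is scaled to controls: 0 for no effect and ±100 for the full control effect; actives lower the fluorescent signal which means gametocytes are killed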). Conditions: P. falciparum 3D7 stage III-V gametocytes, alamarBlue, 72 h; max response: stronger effect = lower value. The procedure, abridged: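 Stage III–V gametocytes of P. falciparum 3D7 were seeded at 20,000 cells/well onto pre-dispensed compounds. After 72 h, 37 °C, 5% CO2, alamarBlue was added for another 24 h.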

A short description of assay [15]: qHTS profiling of the MIPE4 collection as inhibitors of Plasmodium falciparum (3D7) proliferation (AID 743344; call rule not given here;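 also: scaled between DMSO vehicle wells and 0.29 µM artemisinin as full inhibition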). To be noted: P. falciparum 3D7 in erythrocytes, SYBR Green DNA fluorescence, 72 h; at 28.5 µM (top of the series) unless noted. The procedure, abridged: as §1

Several values for one entry are separate records, joined by “and”; a condition that tells them apart may be missing. Identical values can stand only once. Results filed as inconclusive are left out. For some assays here: Entries with a potency or affinity are not part of this list. Activity calls are given as the source filed them.

As to `CN=C(NC#N)NCCSCc1nc[nH]c1C`, the compound was classed as inactive in assay [1], in assay [2], in assay [3], in assay [4], in assay [5] and in assay [6]. Also, the outcome in assay [7] and in [8] was inactive.

`CC(C)[C@H]1C(=O)N2CCC[C@H]2[C@]2(O)O[C@](NC(=O)[C@@H]3C[C@@H]4c5cccc6[nH]cc(c56)C[C@H]4N(C)C3)(C(C)C)C(=O)N12`: the call in [1], in [2] and in assay [3] was inactive.

With `N#Cc1ccc2c(c1)N(CCCN1CCC(O)CC1)c1ccccc1S2`, the compound was called inactive in assay [1] and in assay [2]. Besides, in assay [3], the AC50 (as a rule, the concentration at which the activity in the assay is half-maximal) is 22.4 µM (active).

Take `NS(=O)(=O)c1cc2c(cc1C(F)(F)F)NC(Cc1ccccc1)NS2(=O)=O` (stereo unspecified): the compound was called inactive in assay [1], in assay [2], in assay [3], in assay [4], in assay [5] and in assay [6]. The call in [7] and in assay [8] was inactive.

Take `C=CC[C@@H]1C=C(C)C[C@H](C)C[C@H](OC)[C@H]2O[C@@](O)(C(=O)C(=O)N3CCCC[C@H]3C(=O)O[C@H](C(C)=C[C@@H]3CC[C@H](O)[C@H](OC)C3)[C@@H](C)[C@@H](O)CC1=O)[C@@H](C)C[C@@H]2OC`: the compound was called inactive in assay [1], in assay [2] and in [3].

Take `CC(C)(C)NC[C@H](O)COc1ccccc1C1CCCC1`: the AC50 was 4.47 µM (active) in assay [1] and 3.55 µM (active) in assay [3]. Besides, the outcome in assay [2] was inactive.

As to `NCCCCCC(=O)O`, the call in assay [1], in assay [2], in [3], in assay [4], in assay [5] and in assay [6] was inactive. The outcome in assay [7] and in assay [8] was inactive.

On to `CO[C@H]1C=CO[C@@]2(C)Oc3c(C)c(O)c4c(O)c(c(/C=N/N5CCN(C6CCCC6)CC5)c(O)c4c3C2=O)NC(=O)/C(C)=C\C=C[C@H](C)[C@H](O)[C@@H](C)[C@@H](O)[C@@H](C)[C@H](OC(C)=O)[C@@H]1C`, for which the outcome in [1], in assay [2] and in assay [3] was inactive.

On to `C#CCN[C@@H]1CCc2ccccc21`, for which the outcome in [1], in assay [2], in [3], in assay [4], in assay [5] and in assay [6] was inactive. Moreover, the compound was classed as inactive in [7] and in assay [8].

`C=CCN1C[C@H](C(=O)N(CCCN(C)C)C(=O)NCC)C[C@@H]2c3cccc4[nH]cc(c34)C[C@H]21`: the compound was called inactive in assay [1], in assay [2], in [3], in assay [4], in assay [5] and in assay [6]. Besides, the result in assay [8] was inactive.

As to `COc1cc(NS(C)(=O)=O)ccc1Nc1c2ccccc2nc2ccccc12`, the compound was classed as inactive in assay [1], in assay [2] and in [3].

Consider `CNCCCC12CCC(c3ccccc31)c1ccccc12`, for which the AC50 is 3.16 µM (active) in assay [1], 3.17 µM (active) in assay [3], 3.55 µM (active) in assay [4] and 3.16 µM (active) in [5]. In [2], the result was inactive. Also, the outcome in [8] was “inactive [Channel type: confirmation]”.

With `COc1cc(C(=O)NS(=O)(=O)c2ccccc2C)ccc1Cc1cn(C)c2ccc(NC(=O)OC3CCCC3)cc12`, the result in [1], in [2], in assay [3], in assay [4], in assay [5] and in assay [6] was inactive. In addition, the outcome in assay [7] and in [8] was inactive.

In the case of `CN1CCN2c3ncccc3Cc3ccccc3C2C1` (stereo unspecified), the compound was called inactive in [1], in assay [2] and in [3].

With `CC(C)NCC(O)c1ccc(NS(C)(=O)=O)cc1` (stereo unspecified), the result in assay [1], in [2] and in assay [3] was inactive.

For `CNNCc1ccc(C(=O)NC(C)C)cc1`, the result in assay [1], in assay [2], in [3], in assay [6], in assay [7] and in assay [8] was inactive.

Consider `CCC[C@@]1(CCc2ccccc2)CC(O)=C([C@H](CC)c2cccc(NS(=O)(=O)c3ccc(C(F)(F)F)cn3)c2)C(=O)O1`, for which the result in assay [1], in assay [2], in assay [3] and in assay [7] was inactive.

In the case of `CCS(=O)(=O)CCn1c([N+](=O)[O-])cnc1C`, the compound was classed as inactive in [1], in assay [2], in [3], in assay [4], in assay [6] and in assay [7]. Further, the outcome in [8] was inactive.

As to `Nc1nc2ccc(OC(F)(F)F)cc2s1`, the result in assay [1], in [2], in assay [3], in [6], in assay [7] and in assay [8] was inactive.

Regarding `Nc1ccc(S(=O)(=O)c2ccc(N)cc2)cc1`, the outcome in assay [1], in [2], in assay [3], in [4], in assay [6] and in assay [7] was inactive. The result in [8] was inactive.

In the case of `Nc1ccn([C@@H]2O[C@H](CO)[C@@H](O)C2O)c(=O)n1` (stereo partly specified), the compound was classed as inactive in assay [1], in [2], in [3] and in assay [7].

Regarding `S=P(N1CC1)(N1CC1)N1CC1`, the compound was classed as inactive in [1], in [2], in [3], in [5], in assay [6] and in assay [7]. For the same compound, the outcome in assay [8] was inactive.

In turn, `CC(C)[C@H](N)C(=O)OCCOCn1cnc2c(=O)[nH]c(N)nc21` gave a parasite growth remaining, % of DMSO control (lower = more inhibition) in [9] of 94%. For the same compound, the parasite growth, % of control (lower = inhibition) in assay [10] was found to be 136%. Moreover, the growth, % of control in assay [11] was found to be 102%. Besides, the call in assay [1], in assay [2], in [3], in assay [5], in [6] and in assay [7] was inactive. In assay [8], the outcome was inactive.

In the case of `NC(N)=Nc1nc(CSCC/C(N)=N/S(N)(=O)=O)cs1`, the outcome in assay [1], in [2], in [3], in assay [6], in assay [7] and in [8] was inactive.

On to `Cc1noc(NS(=O)(=O)c2ccc(N)cc2)c1C`, for which the call in assay [1], in [2], in [3], in assay [6], in assay [7] and in assay [8] was inactive.

On to `CC(NC(C)(C)C)C(=O)c1cccc(Cl)c1` (stereo unspecified), for which the result in assay [12], in assay [13], in assay [1], in assay [2], in assay [3] and in assay [4] was inactive. For the same compound, the call in [6], in assay [7] and in assay [8] was inactive. Also, the max response in assay [14] is -0.241% (inactive) and 10.5% (inactive). Moreover, in assay [15], the parasite growth, % of DMSO control was found to be 26.6%. The parasite growth remaining, % of DMSO control (lower = more inhibition) in assay [9] is 55.9%. Moreover, the parasite growth, % of control (lower = inhibition) in assay [10] amounted to 31%. Also, the growth, % of control in assay [11] worked out at 7.91%.

Take `CN1C(C(=O)Nc2ccccn2)=C(O)c2ccccc2S1(=O)=O`: the call in [1], in [2], in assay [3], in [4], in assay [6] and in assay [7] was inactive. Moreover, the result in assay [8] was inactive.
